Measured values as given in PubChem BioAssay AID720509 (The Scripps Research Institute Molecular Screening Center, 2013).
In all, about 370,000 compounds went through this assay and about 760 (0.21%) were called active. The list comes from a sample in which actives are over-represented; it also holds similar structures and randomly drawn compounds. Unmarked numbers belong to inactive results.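 Rule for the calls: active = inhibition above a per-campaign cutoff: mean of compounds within control limits plus 3 SD (cut at about 15% in these data); inactive = the rest.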

biological target: Fibrinogen beta chain (Homo sapiens) (UniProt P02675); test: small molecules displacing Tn6 from DD(E) complex – biochemical, fluorescence polarization, human fibrin, Tn6 probe, primary screen (AID 720509); details: Fibrin DD(E) TRITC-Tn6 fluorescence polarization displacement; at 8.3 µM; hits give high values;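 note: 0% = median of all compound wells on the plate and 100% = blocking peptide control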
Sequence (P02675 whole entry, looked up): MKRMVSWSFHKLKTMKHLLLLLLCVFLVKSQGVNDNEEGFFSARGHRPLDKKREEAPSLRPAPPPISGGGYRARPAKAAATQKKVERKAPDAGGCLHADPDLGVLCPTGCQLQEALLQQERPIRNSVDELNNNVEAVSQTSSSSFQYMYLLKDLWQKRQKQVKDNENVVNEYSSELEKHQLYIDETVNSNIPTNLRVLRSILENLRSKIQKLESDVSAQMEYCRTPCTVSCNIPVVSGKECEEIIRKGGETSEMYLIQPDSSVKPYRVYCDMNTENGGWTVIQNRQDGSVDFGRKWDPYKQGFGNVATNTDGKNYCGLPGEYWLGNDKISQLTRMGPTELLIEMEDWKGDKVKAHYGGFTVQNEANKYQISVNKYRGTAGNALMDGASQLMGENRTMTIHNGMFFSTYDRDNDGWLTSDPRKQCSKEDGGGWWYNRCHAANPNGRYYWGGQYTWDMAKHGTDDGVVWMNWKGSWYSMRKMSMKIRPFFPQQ

SMILES | inhibition
O=C(CN1C(=O)CSC1=O)N1CCCC(Nc2ccc(F)cc2)C1 (stereo not given) | -6.4%
CN(C)CCCn1c(N)c(C#N)c2nc(C#N)c(C#N)nc21 | 15.8% (active)
Cc1nnc2n1N=C(c1ccc3c(c1)NC(=O)CO3)CS2 | 0.86%
Cc1oc2nc(SCC(=O)Nc3ccc(S(N)(=O)=O)cc3)nc(NC(=O)c3ccccc3)c2c1C | 24.4% (active)
CN(CC(=O)Nc1ccccc1Cl)C(=O)c1ccccc1SCC(=O)N1CCCC1 | -6.29%
COc1cc(C(=S)N2CCOCC2)cc(OC)c1OC(=O)c1cc([N+](=O)[O-])c(C)c([N+](=O)[O-])c1 | -2.56%
O=C(CC(NC(=O)c1ccccc1)c1ccccc1)Nc1ccc(F)c(F)c1 (stereo not given) | 6.57%
Cc1ccc(NC(=O)CN2CCc3ccccc3C2)cc1 | 15.8% (active)
C[C@H]([C@@H](O)[C@@H](O)[C@@H](C)C(C)(C)C)[C@H]1CC[C@H]2C3CC[C@H]4C[C@H](OS(=O)(=O)O)[C@@H](OS(=O)(=O)O)C[C@]4(C)[C@H]3CC[C@]12C (stereo not given in full) | 3.35%
COC(=O)C(=Nc1ccccc1)/C(C(=O)C(=O)N(C)c1ccccc1)=C(\O)c1ccc(Cl)cc1 | -4.47%
Cc1c(C(=O)N(C)CCc2cnn(C)c2)oc2c(F)cccc12 | 3.62%
C[C@@H]1ON(C)[C@H]2C[C@H]3c4cc(N5CCN(C)CC5)ccc4CCN3C(=O)[C@@H]12 | -3.94%
C=C1CCC(N(O)c2cc(C)on2)C(=C)CCC2C1CC2(C)C (stereo not given) | -5.24%
O=C(NCCCNc1ccc([N+](=O)[O-])cc1Cl)c1ccccc1F | 0.76%
COCCNc1nc2nonc2nc1N(C)Cc1ccc(C)cc1 | -1.67%
Cc1cc2nc3c(=O)[nH]c(=O)nc-3n(C[C@H](O)[C@H](O)[C@H](O)CO)c2cc1C | 16.3% (active)
CC(CNS(=O)(=O)c1ccc(Br)cc1)CN(C)C (stereo not given) | -0.63%
CN(Cc1ccccc1)C(=O)CCC1CCN(C(=O)c2ccco2)CC1 | -1.06%
O=C(NCc1ccccc1Cl)C1CCN(c2ncnc3c2nc2n3CCCCC2)CC1 | -4.73%
Cc1cccc(C)c1N1CCN(S(=O)(=O)N2CCOCC2)CC1 | -1.95%

SMILES | inhibition
Cc1cc2cc(CNC(=O)c3cccs3)ccc2[nH]1 | -2.34%
COC(=O)c1cc(NC(=O)c2cc(C(C)(C)C)nn2Cc2cccc(C)c2)ccc1N1CCOCC1 | 4.88%
O=C(NCc1ccccc1)c1cccc(NC(=O)C2CCCCC2)c1 | 3.16%
CCOC(=O)C1CCCN(Cc2nc(N)nc(Nc3ccc(C)cc3)n2)C1 (stereo not given) | -3.73%
Cc1ccccc1OCC(=O)Nc1nnc(S(=O)(=O)N2CCCC2)s1 | 3.91%
COC(C/C=C/C(=O)[C@@H](C)OCc1ccccc1)OC | 5.15%
Cn1ccc(=Nc2ccc(NC(=O)c3ccc(N=c4ccn(C)c5ccc([N+](=O)[O-])cc45)cc3)cc2)cc1 | -6.27%
CCCC1(C(=O)OCC)NC(c2ccc(N(C)C)cc2)C2C(=O)N(c3ccc4c(c3)OCCO4)C(=O)C21 (stereo not given) | -9.09%
O=C(OCc1cc(=O)n2ccsc2n1)C1(c2ccc(Cl)cc2)CC1 | 4.84%
CCOC(=O)N1CCN(S(=O)(=O)c2ccc(-n3cnnn3)cc2)CC1 | 7.12%
O=C(C(NS(=O)(=O)c1cccc2nsnc12)c1ccccc1)N1CCN(c2ccccc2)CC1 (stereo not given) | 8.08%
CC(C)Cc1ccc(S(=O)(=O)N2CCN(C(=O)c3ccco3)CC2)cc1 | 0.21%
CC(=O)N1CCCN(C2=Nc3ccccc3Sc3ccccc32)CC1 | -3.1%
CC(C)c1cc(NCc2ccccn2)n2c(nc3ccccc32)c1C#N | 5.58%
COc1cc2c(cc1OC)C(C(=O)Nc1cc(C)c(OC)c(C)c1)CC(=O)N2 (stereo not given) | 10.8%
Cc1ccc(NC(=O)Cn2sc3ccccc3c2=O)cc1 | 1.72%
C=CC(COCc1ccccc1)N(CC(=O)OC)S(=O)(=O)c1cc(Br)ccc1OC (stereo not given) | -3.84%
CC(C)NC(=O)c1ccccc1S(=O)c1ccccc1C#N (stereo not given) | -6.4%
CCn1ccnc1CN(C)C(=O)c1ccc2nc(Cc3ccc(OC)cc3)oc2c1 | -4.19%
COc1ccc(Cc2nc3ccc(C(=O)N4CCC(N(C)C)C4)cc3o2)cc1 (stereo not given) | 2.22%
